From PubChem BioAssay (NCATS)
Results filed as inconclusive are left out. Activity calls are given as the source filed them. Calls come from the whole dose curve; as a rule, active = well fitted curve in the direction sought with a large enough effect; inconclusive = small, poorly fitted or top-dose-only effect, or another doubt; inactive = no such curve, though single readings can be large; an effect the other way counts as inactive or inconclusive.

What was measured:
[1] = U-118MG Cancer Cell Toxicity qHTS against the NCATS CANVASS Library (AID 1347351); note: series mostly up to about 38 µM
Summary of the method: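 1000 cells/well seeded and rested 4 h at 37 °C before pin transfer of compounds in an 11-pnt series. Exposure 72 h at 37 °C/5% CO2; viability by CellTiter-Glo luminescence after 15 min at room temperature.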

[2] = HPAF-II 24hr Apoptosis Induction qHTS against the NCATS CANVASS Library (AID 1347356)
Summary of the method: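 Apoptosis induction in HPAF-II pancreatic cancer cells is measured as caspase-3/7 luminescence after a 24-hour exposure to compounds.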

[3] = HEK293 18hr Apoptosis Induction qHTS against the NCATS CANVASS Library (AID 1347357)
Summary of the method: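 Natural products applied to HEK293 for 18 hr; Caspase-Glo 3/7 readout.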

[4] = HPAF-II 18hr Apoptosis Induction qHTS against the NCATS CANVASS Library (AID 1347360)
Summary of the method: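 Luminescent DEVD-substrate signal, proportional to caspase activity, is measured in HPAF-II cells after 18-hour treatment across a concentration series; doxorubicin serves as control.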

[5] = HEK293 12hr Apoptosis Induction qHTS against the NCATS CANVASS Library (AID 1347361)
Summary of the method: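 Luminescent caspase-3/7 signal, proportional to enzyme activity, was recorded from HEK293 cultures in DMEM + 10% FBS treated for 12 hours with titrated natural products (11 points). Doxorubicin (0.1nM - 4uM) served as control.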

[6] = KB-3-1 Cancer Cell Toxicity qHTS against the NCATS CANVASS Library (AID 1347366); note: nearly all actives have a fitted effect of over 75% in size
Summary of the method: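 Cytotoxicity toward KB-3-1 cells (500/well, DMEM + 10% FBS) was scored by CellTiter-Glo luminescence following 72 hr exposure at 37C, with bortezomib titrated as control.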

[7] = MCF7 Cancer Cell Toxicity qHTS against the NCATS CANVASS Library (AID 1347369)
Summary of the method: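 This 72 hr qHTS scored MCF7 viability by CellTiterGlo luminescence, with 500 cells/well; bortezomib titration ran as control.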

[8] = qHTS for ATAD5 Antagonist screened against the NCATS CANVASS Library (AID 1347370);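 note: HEK293T cells carrying an ATAD5 luciferase reporter co-treated with 10 µM 5-fluorouridine; series mostly up to about 46 µM; nearly all actives have a fitted effect of over 65% in size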
Summary of the method: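 HEK293T cells with a stably integrated ATAD5-controlled luciferase reporter were exposed to compounds (11-pt) alongside 10 uM 5-fluorouridine as ATAD5 stabilizer for 16hr at 37C. Viability was read by CellTiter-Fluor fluorescence, then ATAD5 by luminescence.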

[9] = J3T Cancer Cell Toxicity qHTS against the NCATS CANVASS Library (AID 1347371);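 note: J3T is a canine glioma cancer cell line seeded at 500 cells per well; series mostly up to about 46 µM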
Summary of the method: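 Viability of the J3T glioma line from dog is scored by ATP luminescence after a 72 hr incubation with natural products.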

[10] = biological target: Nuclear receptor subfamily 1 group I member 3 (Homo sapiens) (UniProt Q14994); assay: qHTS for Constitutive Androstane Receptor (CAR) Antagonist screened against the NCATS CANVASS Library (AID 1347372);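 note: cells stimulated with 50 nM CITCO agonist so inhibition reflects antagonism; series mostly up to about 46 µM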
Chain of Nuclear receptor subfamily 1 group I member 3 (Homo sapiens) (Q14994 whole entry, looked up): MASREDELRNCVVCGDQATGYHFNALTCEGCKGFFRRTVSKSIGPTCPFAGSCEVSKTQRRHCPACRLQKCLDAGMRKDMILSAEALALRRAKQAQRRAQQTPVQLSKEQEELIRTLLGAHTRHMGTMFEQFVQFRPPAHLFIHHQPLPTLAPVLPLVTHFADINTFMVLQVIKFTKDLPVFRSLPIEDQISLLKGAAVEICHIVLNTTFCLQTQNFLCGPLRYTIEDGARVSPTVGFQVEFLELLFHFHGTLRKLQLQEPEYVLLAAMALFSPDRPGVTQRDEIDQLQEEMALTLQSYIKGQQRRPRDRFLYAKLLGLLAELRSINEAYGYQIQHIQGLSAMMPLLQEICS
Summary of the method: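 HepG2 cells stably carrying hCAR and CYP2B6-2.2kb luciferase reporter, 2500 cells/well, compound with 50 nM CITCO agonist for 24hr at 37C. ONE-Glo luminescence measured CAR activity; CellTiter-Fluor read viability.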

[11] = 10-beta competent E. coli microbial cell viability qHTS against the NCATS CANVASS Library (AID 1347376); note: series mostly up to about 46 µM
Summary of the method: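 Cytotoxicity toward competent E. coli is scored from cellular ATP content via BacTiter-Glo luminescence following overnight compound exposure at 37C, 5% CO2.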

[12] = qHTS for H2AX Agonists against the NCATS CANVASS Library (AID 1347378);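 note: phospho-H2AX S139 level in CHO-K1 lysates by TR-FRET emission ratio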
Summary of the method: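 Signal is the 665/620 nm emission ratio from europium cryptate and d2 antibody pair, rising with S139-phosphorylated H2AX. CHO-K1 cells saw test agents for 3 hr at 37C; detection ran 24 hr at room temperature.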

[13] = qHTS for Inflammasome Signaling Inhibitors: IL-1-beta AlphaLISA screen against the NCATS CANVASS Library (AID 1347379);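 note: human THP-1 cells primed with LPS then triggered with ATP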
Summary of the method: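 Human THP-1 cells were pretreated 1 hr at 37 °C with compounds (up to 57.5 uM final), then stimulated with LPS (250 ng/mL final) and ATP (1.25 mM final). Secreted IL-1B was read by AlphaLISA after 16 hr.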

[14] = Cytotoxicity qHTS for assessment of Hepg2 cells membrane integrity screened against the NCATS CANVASS Library (AID 1347387)
Summary of the method: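 Fluorescence proportional to lysed-cell number, from LDH leaking out of HepG2 cells exposed 5 hr at 37C to 0.59 nM - 46 uM compound (11-point qHTS), is measured after 10 min with CytoTox-ONE.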

[15] = Secretion counterscreen for inhibitors of the SERCaMP assay screened against the NCATS CANVASS Library (AID 1347390);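 note: light from luciferase secreted into medium read as a measure of general secretion; series mostly up to about 77 µM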
Summary of the method: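 Natural products are titrated in an 11-point series up to 77 uM onto SH-SY5Y-GLuc STOP cells for 20 h. Secreted reporter activity is measured as coelenterazine-driven luminescence, with Brefeldin A on each plate.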

[16] = Vero-766 cells viability qHTS against the NCATS CANVASS Library: Counterscreen for Zika virus inhibition assay (AID 1347394); note: series mostly up to about 46 µM; nearly all actives have a fitted effect of over 60% in size
Summary of the method: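 Counterscreen for toxicity: Vero 766 cells exposed 72 h to an 11-point compound series, viability by CellTiter-Glo.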

[17] = Viability qHTS for inhibitors of the SERCaMP assay screened against the NCATS CANVASS Library (AID 1347400); note: series mostly up to about 92 µM; nearly all actives have a fitted effect of over 70% in size
Summary of the method: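 Cytotoxicity counter-screen: ATP content (CellTiter-Glo luminescence) of SH-SY5Y-GLuc SERCaMP MJH297 cells after 48 h at 37C with compounds in an 11-point qHTS series.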

[18] = Redox Reaction Profiling qHTS: Assay Interference Panel against the NCATS CANVASS Library (AID 1347401)
Summary of the method: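 Compounds in 11-point series incubated with 5 uM resazurin and 200 uM DTT in 50 mM HEPES pH 7.3, 50 mM NaCl. Resorufin fluorescence (Ex 525/Em 598) read before and after 15 min in the dark.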

[19] = tested on: NAD(P)H diaphorase (Clostridium kluyveri); assay: Diaphorse counterscreen qHTS: Assay Interference Panel against the NCATS CANVASS Library (AID 1347362)
Summary of the method: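 Clostridium kluyveri diaphorase in PBS + 0.01% Tween-20 preincubated 15 min with compounds. Resazurin and NADH then added for 5 min at room temperature in the dark; resorufin fluorescence read (ex 525, em 598).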

[20] = biological target: Nuclear receptor subfamily 1 group I member 3 (Homo sapiens) (UniProt Q14994); assay: qHTS for Constitutive Androstane Receptor (CAR) Agonist screened against the NCATS CANVASS Library (AID 1347373);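 note: every well also contained 1.5 µM PK11195 alongside the test compound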
Summary of the method: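 CAR agonism is scored as CYP2B6-promoter luciferase induction in a double-stable transfected HepG2 line, where 1.5uM PK11195 is included in each well. Compounds were tested over a 24hr exposure.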

Measured: Potency

CC(C)=CCC/C(C)=C/Cc1cc([C@@H]2CC(=O)c3c(cc(O)c(CC=C(C)C)c3O)O2)ccc1O
not listed: [19] | [20]
inactive: all other assays above

C[C@@]1(CCC(=O)Nc2c(O)ccc(C(=O)O)c2O)C(=O)C=C[C@]23C[C@H]4C[C@H](O[C@@]4(C)C2)C31 (some centres undefined)
inactive: all assays above

COc1c(O)cc(O)c2c(=O)cc(-c3ccccc3)oc12
not listed: [1] | [6] | [13] | [16]
inactive: all other assays above

C/C=C(/CO)C(=O)O[C@@H]1[C@H](O)[C@@H](C(=O)OC)O[C@@H]2C[C@H]3OC(n4cnc5c(N)ncnc54)[C@H](OC)[C@H]3O[C@@]12O (some centres undefined)
not listed: [18]
inactive: all other assays above

O=c1cc(-c2ccc(O)cc2)oc2cc(O)c([C@@H]3OC(CO)[C@H](O)[C@@H](O)[C@H]3O)c(O)c12 (some centres undefined)
inactive: all assays above

CC1=C(C)C(=O)OC(C(C)C2(O)CCC3C4C5OC5C5(O)CC=CC(=O)C5(C)C4CCC32C)C1 (centres undefined)
not listed: [15] | [17] | [18] | [20]
inactive: all other assays above
